FXN GAA850 act: frataxin GAA850 promoter activation | HEK293 lucGAA850 FXN promoter luciferase reporter, 24 h; percent of 10 µM SAHA response | activation, % at 6 µM | AID 540364 | hit rate 0.56% among 360,000;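 active = activation above the average of all compounds screened plus 3 SD, cutoff fixed separately per campaign, cut at about 7.5% in these data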
hcDAF12 agonist: activators of H. contortus DAF-12 nuclear receptor. HEK293 hcDAF-12 lit1-tk-luc reporter, luminescence; 0% DMSO, 100% Δ7-dafachronic acid. activation, % at 6.8 µM. hit rate 1.4% among 370,000;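 active = activation above the mean of all tested compounds plus 3 SD, cut at about 5.5% in these data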
hgDAF-12 ag: activates the H. glycines DAF-12 receptor ligand-binding domain. HEK293 GAL4-hgDAF12 UAS-luciferase reporter, agonist luminescence; normalized to butyrate control. activation, % at 6.8 µM. hit rate 1.8% among 370,000. AID 687014;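 active = activation above a cutoff set at the mean of all screened compounds plus 3 SD, cut at about 10% in these data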
DAX1 inh-1: inhibits human nuclear receptor DAX1 | hit rate 0.99% among 340,000 | inhibition, % at 6.75 µM | HEK293 Gal4-DAX1 luciferase reporter, luminescence | P51843;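 active = inhibition above the mean over all tested compounds plus 3 SD, cut at about 4.2% in these data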;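 note: inhibition shows as a rise in luminescence from relieved DAX1 repression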
Target sequence (P51843 207-470 limits assumed): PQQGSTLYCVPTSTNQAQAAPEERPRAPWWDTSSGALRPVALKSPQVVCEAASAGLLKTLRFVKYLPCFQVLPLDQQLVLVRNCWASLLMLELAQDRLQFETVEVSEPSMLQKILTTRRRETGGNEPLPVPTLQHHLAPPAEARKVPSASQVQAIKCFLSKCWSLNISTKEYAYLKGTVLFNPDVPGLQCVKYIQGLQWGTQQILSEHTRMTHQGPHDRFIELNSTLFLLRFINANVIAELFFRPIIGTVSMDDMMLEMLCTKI
ssDAF-12 act: activators of S. stercoralis DAF-12 nuclear receptor; HEK293 ssDAF-12/GRIP1 lit1-tk-luc reporter, luminescence; % of 3 µM dafachronic acid response; activation, % at 6.8 µM; hit rate 1% among 370,000;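 active = activation above the mean over all tested compounds plus 3 SD, cut at about 0.9% in these data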
DAX1 inh-2: inhibitors of DAX1 repression of SF-1 activated StAR promoter; HEK293T StAR-luciferase reporter, SF-1/DAX-1 repression relief; inhibition, % at 6.8 µM; hit rate 1.1% among 370,000;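 active = inhibition above the mean over all tested compounds plus 3 SD, cut at about 3.6% in these data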;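 note: higher inhibition means more luminescence from relief of DAX-1 repression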
LXRb hcDAF ctr: counter-screen for hcDAF-12 agonists: agonists of human LXR-beta | AID 743027 | HEK293 Gal4-LXR tk-luc reporter, luminescence, 24 h; normalized: DMSO 0%, positive control 100% | shares compounds with hcDAF12 agonist | 3,400 tested, under 10 active | activation, % at 6.8 µM;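 active = mean percent activation of the reporter above a cutoff set as the average over tested compounds plus their standard deviation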
hcDAF12 conf: hcDAF-12 agonism, confirmation assay. shares compounds with hcDAF12 agonist. HEK293 hcDAF-12 lit1-tk-luc reporter, luminescence; % of Δ7-dafachronic acid response. activation, % at 6.8 µM. hit rate 61% among 3,400. AID 743032;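 active = mean activation across triplicate tests above the threshold derived from the earlier primary screen, cut at about 5.5% in these data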
Hits are given with their value; i = inactive; nt = no result shown. Shown are actives, neighbours in structure and some others; about 4.5% of the full set was active somewhere.

SMILES	FXN GAA850 act	hcDAF12 agonist	hgDAF-12 ag	DAX1 inh-1	ssDAF-12 act	DAX1 inh-2	LXRb hcDAF ctr	hcDAF12 conf
Cc1cccn2c(=O)c(/C=C(\C#N)S(=O)(=O)c3ccccc3)c(N3CCN(c4ccccc4)CC3)nc12	i	6.7	i	i	i	i	i	i
CCOC(=O)/C(C#N)=C\N(C)C	i	i	i	i	i	i	nt	nt
O=C(CSc1ccc(Cl)cc1)Nc1ccc(N2CCN(c3ccccc3)CC2)c(F)c1	i	i	i	i	i	i	nt	nt
O=C(c1cc(-c2ccccc2Cl)on1)N1CCCC1	i	8.6	12	i	i	i	i	12
Cc1ccc(S(=O)(=O)NCCCc2ccc3c(c2)[C@]2(CCC[C@@H](OCc4ccccc4)[C@@H]2NC(=O)CCc2ccccc2)C(=O)N3Cc2ccccc2)cc1	nt	i	i	nt	i	i	nt	nt
O=C(CSc1nnc(-c2ccccc2O)o1)N1CCOCC1	i	11	i	i	i	i	i	i
Cc1ccc(NC(=O)n2ncc3c(C)cccc32)cc1F	i	11	i	i	1.1	i	i	9.0
CCC(NC(=O)c1cccc2c1C(=O)N(Cc1cccnc1)C2)c1ccccc1 (stereo not given)	nt	i	i	nt	i	i	nt	nt
Cc1cc(C)cc(NC(=S)Nc2cccc3ccccc23)c1	i	i	i	i	i	i	nt	nt
Cc1ccc(CNc2nc3ccccc3n2C)o1	i	7.8	12	i	1.1	i	i	8.3
CC(C)(C)c1ccc(C(=O)N2CCC2(C)C(=O)Nc2cccc3ncccc23)cc1 (stereo not given)	i	i	i	nt	i	i	nt	nt
CCN(CC)C(=O)CC[C@@H]1CC[C@]2(CCCN(Cc3ccc(Cl)cc3)C2)O1	nt	i	i	nt	i	i	nt	nt
COc1ccccc1C1CC(=O)Oc2cc(C)c(Cl)cc21 (stereo not given)	i	i	i	i	i	i	nt	nt
CC(C)C[C@@H]1COc2cc(Br)ccc2S(=O)(=O)N1Cc1cn(Cc2ccc(F)cc2)nn1	nt	i	i	nt	i	i	nt	nt
O=C(CSc1nc2ccccc2c(=O)n1-c1ccccc1)N/N=C/C=C/c1ccccc1[N+](=O)[O-]	i	i	i	i	i	i	nt	nt
CC(=O)N[C@@H](Cc1ccc(O)cc1)CN1C(N)=NC[C@@H]1CC(C)C	i	6.8	i	i	i	i	i	i
Cc1ccn2cc(CSc3ccccc3)nc2c1	i	6.6	12	i	i	i	i	i
CSc1ccc(-c2nc(CN3CCCCC3c3cccnc3)c(C)o2)cc1 (stereo not given)	i	i	i	i	i	i	nt	nt
Cc1cc(/C(N)=N/OC(=O)c2cccc(Cl)c2)no1	i	7.1	i	nt	1.5	i	i	i
CCOC(=O)c1sc2c(c1C)c(=O)n(CCO)c(=O)n2Cc1ccccc1	i	i	i	i	i	i	nt	nt
COc1ccc(N2C(=O)CS(=O)C(c3ccccc3)C2=O)cc1 (stereo not given)	i	i	i	i	i	i	nt	nt
N=c1oc2ccccc2cc1-c1nc2ccccc2c(=O)[nH]1	i	8.3	i	i	i	i	i	i
CC(C)(C)NC(=S)N/N=C/c1cc(Br)c(O)c(Br)c1	i	7.4	i	i	i	i	i	i
N#C/C(=C/c1ccc(N2CCOCC2)o1)c1nc2ccccc2[nH]1	i	6.8	i	i	i	i	i	8.1
O=C(/C=C/Nc1ccc(F)c(Cl)c1)c1ccco1	i	8.8	i	i	1.7	i	i	12
SMILES	FXN GAA850 act	hcDAF12 agonist	hgDAF-12 ag	DAX1 inh-1	ssDAF-12 act	DAX1 inh-2	LXRb hcDAF ctr	hcDAF12 conf
Nc1ccc(N=Nc2ccccc2)c2cccnc12	i	7.4	i	i	i	i	i	9.5
O=C(COC(=O)c1nc(Cl)ccc1Cl)Nc1ccc(Cl)cc1	i	i	i	i	i	i	nt	nt
Cc1ccccc1N=Nc1c(O)[nH]c2ccccc12	i	6.6	11	nt	2.2	i	i	16
O=C(CCCOc1ccccc1)N1CCN(c2ccccn2)CC1	i	10	i	i	i	i	i	6.4
Cc1oc(-c2ccc(-c3ccccc3)cc2)nc1CN(CCO)C(C)C	i	7.2	14	i	1.6	i	i	17
COc1ccc2nc(NC(=O)c3ccccc3O)sc2c1	i	i	i	i	i	i	nt	nt
Cn1cc(-c2nnc(-c3ccccc3)o2)c2ccccc21	i	7.9	17	i	1.3	i	i	18
CC(=O)Nc1c(-c2ccc3ccccc3c2)nc2ccccn12	i	7.6	i	4.2	1.9	i	i	7.3
CCCOc1cc(N(CC)CC)ccc1/C=C(/C#N)c1nc2ccc(C)cc2[nH]1	i	i	i	i	i	i	nt	nt
S=c1nc(-c2ccccc2)oc2c1CCCC2	i	i	i	i	i	i	nt	nt
CC(=O)N1CCCN(S(=O)(=O)c2ccc3c(c2)n(C)c(=O)c(=O)n3C)CC1	nt	i	i	nt	i	i	nt	nt
O=C(N1CCOCC1)N1CC[C@H]2[C@H](CCCN2Cc2cc(F)cc(F)c2)C1	nt	i	i	nt	i	i	nt	nt
COc1ccc2[nH]cc(C(=O)CNc3nc(C)cs3)c2c1	i	7.3	i	i	i	i	i	7.6
CCCCC(CC)c1nnc(NC(=O)c2cccs2)s1 (stereo not given)	i	i	i	i	i	i	nt	nt
COc1ccc2c(c1)C1=NN(/C(C)=C/C(C)=O)C(c3ccc(F)cc3)C1CC2 (stereo not given)	i	9.5	i	i	1.3	i	i	5.7
Nc1cccc(C2=Nc3cccc4cccc(c34)N2)c1	i	8.5	i	i	i	i	i	5.7
CN(C)C(=S)N=Nc1[nH]c2ccccc2c1O	nt	7.3	13	nt	1.4	i	i	i
COc1ccc(CNC(=O)CSc2nc3ccc(C)cc3[nH]2)cc1OC	i	i	i	i	i	i	nt	nt
CC1CCCCN1C(=O)CSc1nnc(-c2ccccc2O)o1 (stereo not given)	i	15	16	i	1.7	i	i	20
CC(=O)N1CCN(C2=Nc3ccccc3Sc3ccccc32)CC1	nt	i	i	nt	i	i	nt	nt
CCCc1c(O)c2ccccc2[nH]c1=O	i	i	i	i	i	i	nt	nt
COC(=O)[C@H](C(C)C)N1Cc2nnn(CC3CCCCC3)c2-c2ccccc2S1(=O)=O	nt	i	i	nt	i	i	nt	nt
Cc1ccc(-c2nc(-c3ccccc3)no2)cc1	i	6.8	13	i	i	3.9	i	8.5
COc1ccc2nc3sc(C(=O)N4CCN(C)CC4)cc3cc2c1	i	i	i	i	i	i	nt	nt
COc1ccc(CCNc2nc3ccccc3n3nnnc23)cc1OC	i	7.7	i	i	i	i	i	i
CC(=O)Nc1ccc(C)cc1	i	i	i	i	i	i	nt	nt
Cn1c(SCc2cccc(Br)c2)nnc1-c1ccccn1	i	i	i	i	i	i	nt	nt
